Unmarked numbers belong to inactive results. Active and inactive are the calls of the source. Rule as the data show it, unless noted: active = inhibition above about 42%; inactive = the rest.
Columns and labels:
[1] = StAR promoter reporter inhibitors, counter-screen for LRH-1 inverse agonist project, cell-based, luminescence, high throughput (AID 651611; in the data active = inhibition above about 28%); details: StAR promoter luciferase reporter counterscreen, at 3.6 µM, hits give high values
[2] = molecular target: Nuclear receptor subfamily 5 group A member 2 (Homo sapiens) (UniProt O00482); assay: NR5A2 activity suppression in reporter cells – cell-based, luminescence, confirmation (AID 651613); details: cell-based LRH-1 luciferase reporter, inverse agonism; at 3.6 µM; hits give high values;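 also: HEK293T cells co-transfected with LRH-1 and StAR promoter luciferase reporter; 0% = vehicle wells and 100% = parental cells lacking receptor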
[3] = molecular target: Steroidogenic factor 1 (Homo sapiens) (UniProt Q13285); assay: inverse agonism at SF1 nuclear receptor – cell-based, luminescence, high throughput, counter-screen for LRH-1 inverse agonist project (AID 651614; in the data active = inhibition above about 44%;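 also: cells cotransfected with StAR promoter reporter and SF1 expression vector; 0% = vehicle on cells with receptor and 100% = vehicle on cells lacking receptor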); details: cell-based SF1 luciferase reporter, at 3.6 µM, hits give high values
[4] = compounds suppressing VP16-driven luciferase signal – cell-based, luminescence, high throughput, counter-screen for LRH-1 inverse agonist project (AID 651615; in the data active = inhibition above about 33%); details: Gal4-VP16 luciferase reporter cells, at 3.6 µM, hits give high values

Chain of Steroidogenic factor 1 (Homo sapiens) (Q13285 whole entry, looked up, the tested form may be a part): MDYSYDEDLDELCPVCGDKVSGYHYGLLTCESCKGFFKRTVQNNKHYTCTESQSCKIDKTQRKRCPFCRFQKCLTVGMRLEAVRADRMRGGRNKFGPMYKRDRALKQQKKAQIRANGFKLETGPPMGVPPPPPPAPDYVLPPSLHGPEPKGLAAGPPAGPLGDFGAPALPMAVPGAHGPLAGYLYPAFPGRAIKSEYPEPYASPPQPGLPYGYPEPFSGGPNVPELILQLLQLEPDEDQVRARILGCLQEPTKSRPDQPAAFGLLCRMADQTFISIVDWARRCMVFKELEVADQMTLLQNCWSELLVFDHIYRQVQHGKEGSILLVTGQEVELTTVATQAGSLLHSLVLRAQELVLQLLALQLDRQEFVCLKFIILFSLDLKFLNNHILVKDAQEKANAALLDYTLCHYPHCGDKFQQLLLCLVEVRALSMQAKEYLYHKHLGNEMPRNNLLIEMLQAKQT
Chain of Nuclear receptor subfamily 5 group A member 2 (Homo sapiens) (O00482 whole entry, looked up): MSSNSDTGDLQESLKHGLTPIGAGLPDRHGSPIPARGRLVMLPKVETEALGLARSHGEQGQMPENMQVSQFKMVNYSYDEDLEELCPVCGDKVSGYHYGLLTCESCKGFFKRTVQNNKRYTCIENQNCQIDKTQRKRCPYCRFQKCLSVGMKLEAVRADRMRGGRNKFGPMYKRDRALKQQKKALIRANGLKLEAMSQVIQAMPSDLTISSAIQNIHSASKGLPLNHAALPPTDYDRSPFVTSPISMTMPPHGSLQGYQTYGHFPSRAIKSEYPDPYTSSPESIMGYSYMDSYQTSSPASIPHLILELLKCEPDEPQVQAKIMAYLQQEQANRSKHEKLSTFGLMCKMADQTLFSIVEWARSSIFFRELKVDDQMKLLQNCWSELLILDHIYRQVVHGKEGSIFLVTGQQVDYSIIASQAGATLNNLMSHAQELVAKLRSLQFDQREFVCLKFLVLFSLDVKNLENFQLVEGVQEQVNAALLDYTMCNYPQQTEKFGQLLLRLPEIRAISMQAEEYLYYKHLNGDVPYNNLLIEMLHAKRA

Cc1ccccc1N=C1NC(=O)/C(=C/c2cccnc2)S1
inhibition [1]: 13.1%
inhibition [2]: 39.8%
inhibition [3]: 40.2%
inhibition [4]: 8.55%

COc1ccc(NC(=O)CSc2nnc3ccc(-c4cccnc4)nn23)cc1OC
inhibition [1]: 7.32%
inhibition [2]: 42.1% (active)
inhibition [3]: 41.9%
inhibition [4]: -8.78%

Cc1ccc(Cl)cc1N1CCN(C(=O)C(C)n2ncn3cccc3c2=O)CC1 (configuration not stated)
inhibition [1]: 7.03%
inhibition [2]: 35.4%
inhibition [3]: 41.2%
inhibition [4]: 2.84%

COC(=O)C1(C)Nc2ccccc2C(=O)N1c1ccccc1C (configuration not stated)
inhibition [1]: 2.27%
inhibition [2]: 16%
inhibition [3]: 0.53%
inhibition [4]: 7.07%

O=C(CSc1nnc(CNC(=O)c2c(F)cccc2F)o1)Nc1ccc2c(c1)OCCO2
inhibition [1]: 9.56%
inhibition [2]: 44.6% (active)
inhibition [3]: 54.6% (active)
inhibition [4]: -8.58%

Cc1ccc(C(=O)N/N=C\c2ccc([N+](=O)[O-])o2)cn1
inhibition [1]: 24.3%
inhibition [2]: 59% (active)
inhibition [3]: 57% (active)
inhibition [4]: 0.83%

Cc1cccc(CN2C(=O)CSc3ccc(C(=O)NC4CC4)cc32)c1
inhibition [1]: 10.4%
inhibition [2]: 62.2% (active)
inhibition [3]: 51.8% (active)
inhibition [4]: -6.63%

Cc1sc(NC(=O)C(C)C)c(C(=O)Nc2ccccc2)c1C
inhibition [1]: 13.2%
inhibition [2]: 50.2% (active)
inhibition [3]: 45.9% (active)
inhibition [4]: -9.75%

CCCCNc1cc(C)nc(NCc2ccccc2)n1
inhibition [1]: 35.5% (active)
inhibition [2]: 57.6% (active)
inhibition [3]: 68.8% (active)
inhibition [4]: 50.8% (active)

COc1ccc(NC(=O)CN2C(=O)C(C)SC(C)C2=O)c(OC)c1 (configuration not stated)
inhibition [1]: 4.55%
inhibition [2]: 44% (active)
inhibition [3]: 49% (active)
inhibition [4]: 11.3%

CC(=O)Nc1ccc(N=c2cc([N+](=O)[O-])cc(Cl)n2O)cc1
inhibition [1]: 14.3%
inhibition [2]: 59.6% (active)
inhibition [3]: 57.8% (active)
inhibition [4]: -3.98%

Nc1nc2ccccc2n1/N=C/c1ccc([N+](=O)[O-])s1
inhibition [1]: -0.84%
inhibition [2]: 61.2% (active)
inhibition [3]: 65.1% (active)
inhibition [4]: -3.2%

NC(=O)c1oc2ccccc2c1NC(=O)c1ccc([N+](=O)[O-])o1
inhibition [1]: 23.2%
inhibition [2]: 67.6% (active)
inhibition [3]: 69.1% (active)
inhibition [4]: -9.15%

Cc1ccc(NC(=O)CCl)c(C)c1
inhibition [1]: 35% (active)
inhibition [2]: 59.3% (active)
inhibition [3]: 63.2% (active)
inhibition [4]: -43.6%

CCCc1cc(=O)oc2cc3occ(C)c3cc12
inhibition [1]: -0.89%
inhibition [2]: 42.1% (active)
inhibition [3]: 37.8%
inhibition [4]: 1.16%

COc1ccc(NC(=O)Cn2c(C)cc(=O)c3ccccc32)cc1
inhibition [1]: 0.15%
inhibition [2]: 64.9% (active)
inhibition [3]: 53.2% (active)
inhibition [4]: 35.1% (active)

Cc1cc2oc(=O)cc(C)c2cc1NC(=O)CCl
inhibition [1]: 32.9% (active)
inhibition [2]: 58.9% (active)
inhibition [3]: 57.7% (active)
inhibition [4]: -57.1%

CC(=O)C1=C(c2cccc([N+](=O)[O-])c2)N(C(C)=O)n2c(C)nnc2S1
inhibition [1]: 5.25%
inhibition [2]: 58.4% (active)
inhibition [3]: 50.3% (active)
inhibition [4]: -4.12%

Cc1nnsc1C(=O)NC1CCCc2c1cnn2-c1ccc(F)cc1F (configuration not stated)
inhibition [1]: 19.6%
inhibition [2]: 59.4% (active)
inhibition [3]: 55.4% (active)
inhibition [4]: 55.9% (active)

COc1ccc(/C=C/C(=O)c2cc(F)ccc2OC(=O)c2ccccc2C)cc1OC
inhibition [1]: 52.9% (active)
inhibition [2]: 41.1%
inhibition [3]: 44.9% (active)
inhibition [4]: 40.4% (active)

O=C(N/N=C/c1ccc([N+](=O)[O-])s1)c1ccccc1Br
inhibition [1]: 40.1% (active)
inhibition [2]: 57.5% (active)
inhibition [3]: 65.3% (active)
inhibition [4]: 14%

O=C(CCl)Nc1ccccc1C(=O)c1ccccc1
inhibition [1]: 1.14%
inhibition [2]: 48.4% (active)
inhibition [3]: 50% (active)
inhibition [4]: -2.6%

COc1ccc(/C=N/NC(=O)c2[nH]c3ccc(Br)cc3c2-c2ccccc2)cc1
inhibition [1]: 62.3% (active)
inhibition [2]: 42.6% (active)
inhibition [3]: 50.7% (active)
inhibition [4]: 32.6% (active)

CCOc1ccc(NC(=O)COC(=O)c2ccc3c(c2)OCCO3)cc1
inhibition [1]: 14%
inhibition [2]: 57.6% (active)
inhibition [3]: 51.9% (active)
inhibition [4]: -12.9%

COc1ccc(/C=C2/CSC/C(=C/c3ccc(OC)c(OC)c3)C2=O)cc1OC
inhibition [1]: -4.62%
inhibition [2]: 74.5% (active)
inhibition [3]: 74.9% (active)
inhibition [4]: 76.8% (active)

CCC(NC(=O)CCl)c1ccc(C)cc1 (configuration not stated)
inhibition [1]: 29.5% (active)
inhibition [2]: 67.3% (active)
inhibition [3]: 53.9% (active)
inhibition [4]: -27.2%

COc1ccc(Oc2ccccc2/C=N/O)cc1
inhibition [1]: 2.42%
inhibition [2]: 57% (active)
inhibition [3]: 58.1% (active)
inhibition [4]: 42.5% (active)

CC(=O)c1ccc(NC(=O)CSC2=NS(=O)(=O)c3cc(Cl)ccc3N2)cc1
inhibition [1]: 7.81%
inhibition [2]: 43.6% (active)
inhibition [3]: 44.5% (active)
inhibition [4]: -9.28%

Cc1ccc(NC(=O)[C@H](Cc2c[nH]c3ccccc23)NC(=O)[C@@H]2Cc3ccccc3CN2)c(C)c1
inhibition [1]: 78.4% (active)
inhibition [2]: 3.94%
inhibition [3]: 71.4% (active)
inhibition [4]: 77.5% (active)

OC[C@@H]1CN(Cc2ccc(-c3ccccc3)cc2)C[C@H](n2cnc3c(NCc4ccco4)ncnc32)O1
inhibition [1]: 22.7%
inhibition [2]: 63.7% (active)
inhibition [3]: 65% (active)
inhibition [4]: 33.6% (active)

COc1ccc(S(=O)(=O)Nc2cc3c4c(oc3c3ccccc23)CCCC4=O)cc1
inhibition [1]: 24.3%
inhibition [2]: 69.6% (active)
inhibition [3]: 65.9% (active)
inhibition [4]: -1.29%

COc1cccc(-c2cnc3c(NC(C)=O)cc(-c4ccc(S(C)(=O)=O)cc4)cn23)c1
inhibition [1]: 15.6%
inhibition [2]: 53.3% (active)
inhibition [3]: 41.6%
inhibition [4]: -13.3%

CN(CCC#N)Cc1cc(=O)oc2ccc3ccccc3c12
inhibition [1]: 13.8%
inhibition [2]: 55.2% (active)
inhibition [3]: 46.2% (active)
inhibition [4]: 5.57%

CC(Nc1ncnc2ccccc12)c1ccccc1 (configuration not stated)
inhibition [1]: 20.9%
inhibition [2]: 60.2% (active)
inhibition [3]: 67.9% (active)
inhibition [4]: 53.7% (active)

Cn1nnnc1Sc1ncnc2scc(-c3ccc(-c4ccccc4)cc3)c12
inhibition [1]: 19.4%
inhibition [2]: 33.6%
inhibition [3]: 39.4%
inhibition [4]: -20.2%

O=C(Nc1ccccc1)c1oc2ccccc2c1NC(=O)C1CC1
inhibition [1]: 3.25%
inhibition [2]: 52.8% (active)
inhibition [3]: 50.5% (active)
inhibition [4]: 1.67%

COc1ccc(Cc2c(-c3cccc(Cl)c3)nc3cc(C)c(Br)c(C)n23)c(C)c1
inhibition [1]: 3.35%
inhibition [2]: 41.3% (active)
inhibition [3]: 36.9%
inhibition [4]: -4.66%

CCOc1ccc(NC(=O)CSc2nncc(=O)n2N)cc1
inhibition [1]: 12.1%
inhibition [2]: 64.5% (active)
inhibition [3]: 43.6% (active)
inhibition [4]: -9.32%

COc1ccc(CCNC(=O)CSc2nc3[nH]c(=O)cc(O)c3s2)cc1
inhibition [1]: 17.6%
inhibition [2]: 60.7% (active)
inhibition [3]: 51.7% (active)
inhibition [4]: -3.78%

Cc1nnc(SCC(=O)Nc2ccc(Br)cc2)n(N)c1=O
inhibition [1]: 6.5%
inhibition [2]: 44.3% (active)
inhibition [3]: 32.1%
inhibition [4]: -5.1%

CC(=O)Oc1ccc(N(C(C)=O)S(=O)(=O)c2ccccc2)c2ccccc12
inhibition [1]: 13%
inhibition [2]: 31.6%
inhibition [3]: 34.9%
inhibition [4]: -3.17%

CC(=O)c1ccc(-c2cnc3c(NC=O)cc(-c4ccc(S(C)(=O)=O)cc4)cn23)cc1
inhibition [1]: 31.7% (active)
inhibition [2]: 74.8% (active)
inhibition [3]: 70.3% (active)
inhibition [4]: -0.51%

CCOc1ccc(CCNC(=O)COC(=O)c2nc(Cl)ccc2Cl)cc1OCC
inhibition [1]: -2.83%
inhibition [2]: 39.2%
inhibition [3]: 28.2%
inhibition [4]: -0.88%

COc1ccc(C2=Nn3c(nnc3-c3ccccc3OC)SC2)cc1OC
inhibition [1]: 52.6% (active)
inhibition [2]: 58.7% (active)
inhibition [3]: 64% (active)
inhibition [4]: 11.1%

C#CCN(C[C@@H]1[C@@H](OC(=O)NCc2ccc(OC)c(OC)c2)[C@@H](OC(=O)NCc2ccc(OC)c(OC)c2)Cn2c(=O)ccc(=O)n21)S(=O)(=O)c1ccc(C)cc1
inhibition [1]: 16.6%
inhibition [2]: 40%
inhibition [3]: 35.7%
inhibition [4]: 10.2%

CCOCc1c(C(=O)Nc2ccccc2N2CCN(C)CC2)oc2ccccc12
inhibition [1]: 13.5%
inhibition [2]: 70.5% (active)
inhibition [3]: 73% (active)
inhibition [4]: 8.89%

Cc1cc(C)c2c(C)c(C(=O)NCc3ccncc3)oc2c1
inhibition [1]: 9.09%
inhibition [2]: 46.3% (active)
inhibition [3]: 38.3%
inhibition [4]: 7.5%

NC(=O)CC[C@H](NC(=O)c1ccc(F)cc1)C(=O)OCC(=O)Nc1ccc(N2CCOCC2)cc1
inhibition [1]: 0.81%
inhibition [2]: 57.5% (active)
inhibition [3]: 47.9% (active)
inhibition [4]: -8.19%

Cc1cc2ncn(/N=C/c3ccc([N+](=O)[O-])s3)c2cc1C
inhibition [1]: 12.7%
inhibition [2]: 60% (active)
inhibition [3]: 58.6% (active)
inhibition [4]: -1.24%

Cc1cc2nc(C3CCCCC3)c(Cc3ccsc3)n2c(C)c1Br
inhibition [1]: 4.75%
inhibition [2]: 36.2%
inhibition [3]: 37.7%
inhibition [4]: 22.4%

COCCn1c(SCC(=O)Nc2ccc(C(C)=O)cc2)nnc1-c1ccco1
inhibition [1]: 14.8%
inhibition [2]: 43.4% (active)
inhibition [3]: 37.4%
inhibition [4]: -1.99%

O=C(CSC1=NCCS1)N1CCN(c2ccc(Cl)cc2)CC1
inhibition [1]: 8.14%
inhibition [2]: 56.3% (active)
inhibition [3]: 53.3% (active)
inhibition [4]: 18.2%

CC1(C(=O)NCc2ccc(Cl)cc2)CCN1C(=O)Cc1ccc(Cl)cc1Cl (configuration not stated)
inhibition [1]: 16%
inhibition [2]: 44.1% (active)
inhibition [3]: 46.5% (active)
inhibition [4]: 4.22%
